GLS inhibitor = glutaminase GLS (human) inhibition | Potency, µM (series often up to 45.5 µM), without a hit: at the top dose activity change, negative = inhibition, usual class: inhibitors | 410,000 tested, 0.21% active | AID 624170 | GLS enzymatic activity, qHTS titration
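Enzyme dispensed in phosphate buffer (45 mM, pH 8.2, 0.02% Tween-20), compounds pinned in, then 1 mM L-glutamine solution and the glutamate oxidase–HRP–Amplex Red mix added; fluorescence read immediately and again after 30 min at room temperature.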
BLM helicase inh = Bloom syndrome helicase (human) inhibition. AID 2528. 350,000 tested, 0.2% active. Potency, µM (top dose mostly 56.1 µM), inactives show at the highest dose activity change, negative = inhibition, most hits filed as inhibitors. recombinant BLM DNA unwinding, fluorescence dequenching. P54132;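 further: plate controls were vehicle for no effect and no enzyme for full effect; nearly all actives have a fitted effect of over 35% in size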
Target sequence (P54132 whole entry, looked up): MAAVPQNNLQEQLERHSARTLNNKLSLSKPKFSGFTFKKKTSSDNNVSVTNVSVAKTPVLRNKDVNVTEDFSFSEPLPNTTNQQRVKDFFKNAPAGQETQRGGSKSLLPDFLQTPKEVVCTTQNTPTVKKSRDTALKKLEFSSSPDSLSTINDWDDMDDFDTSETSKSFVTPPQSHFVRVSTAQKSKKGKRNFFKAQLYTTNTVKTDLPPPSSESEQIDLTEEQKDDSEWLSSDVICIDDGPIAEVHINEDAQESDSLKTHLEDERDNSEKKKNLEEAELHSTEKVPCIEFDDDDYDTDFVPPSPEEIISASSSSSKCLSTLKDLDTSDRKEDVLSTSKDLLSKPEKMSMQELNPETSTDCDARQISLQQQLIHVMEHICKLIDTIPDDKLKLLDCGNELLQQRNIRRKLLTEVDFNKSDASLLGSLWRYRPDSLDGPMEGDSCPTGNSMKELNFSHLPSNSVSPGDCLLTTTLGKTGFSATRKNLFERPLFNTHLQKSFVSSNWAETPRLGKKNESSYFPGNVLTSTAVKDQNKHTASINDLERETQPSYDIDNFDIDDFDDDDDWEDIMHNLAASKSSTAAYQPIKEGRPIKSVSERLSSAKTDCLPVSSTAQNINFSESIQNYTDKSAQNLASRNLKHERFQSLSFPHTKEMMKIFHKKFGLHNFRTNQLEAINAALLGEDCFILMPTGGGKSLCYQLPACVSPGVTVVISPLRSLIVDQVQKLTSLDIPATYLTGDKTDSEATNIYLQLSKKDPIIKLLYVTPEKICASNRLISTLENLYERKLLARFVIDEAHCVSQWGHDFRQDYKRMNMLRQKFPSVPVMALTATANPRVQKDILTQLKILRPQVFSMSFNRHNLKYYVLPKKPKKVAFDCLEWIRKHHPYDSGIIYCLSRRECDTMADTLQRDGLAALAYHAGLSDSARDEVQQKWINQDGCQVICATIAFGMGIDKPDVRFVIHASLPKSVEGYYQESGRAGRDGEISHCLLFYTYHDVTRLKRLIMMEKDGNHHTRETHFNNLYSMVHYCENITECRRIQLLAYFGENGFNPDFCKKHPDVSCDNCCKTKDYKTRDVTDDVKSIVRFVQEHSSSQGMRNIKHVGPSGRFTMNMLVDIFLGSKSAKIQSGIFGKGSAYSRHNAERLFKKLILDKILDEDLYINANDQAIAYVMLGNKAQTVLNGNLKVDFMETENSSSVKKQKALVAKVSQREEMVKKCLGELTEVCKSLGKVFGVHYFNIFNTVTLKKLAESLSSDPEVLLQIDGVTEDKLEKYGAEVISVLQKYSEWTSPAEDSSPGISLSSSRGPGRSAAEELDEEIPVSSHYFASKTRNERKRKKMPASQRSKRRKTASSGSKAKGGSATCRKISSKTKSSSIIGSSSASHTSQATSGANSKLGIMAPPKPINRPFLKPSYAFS
APE1 inh = blocks human APE1 abasic DNA cleavage; recombinant APE1, TAMRA/BHQ-2 abasic DNA cleavage fluorescence; 350,000 tested, 0.35% active; P27695; Potency, µM (top dose mostly 65.8 µM), without a hit: top-dose activity change, negative = inhibition, usual class: inhibitors; AID 2517;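 further: plate controls were vehicle for no effect and reference inhibitor for full effect; nearly all actives have a fitted effect of over 55% in size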
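APE1 at 0.75 nM preincubated 15 min at room temperature with compound. Reaction then started with 50 nM double-stranded THF-abasic substrate labelled with TAMRA/BHQ-2, and 525/598 nm fluorescence read kinetically. Activity taken as third-minus-first read difference, normalized to DMSO and NSC13755 controls.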
FEN1 inh = inhibitors of human flap endonuclease 1. Recombinant FEN1 flap cleavage, fluorescence, 15 min. Potency, µM (top dose mostly 114 µM), inactives show at the highest dose activity change, negative = inhibition, hits mostly inhibitors. 390,000 tested, 0.35% active; further: nearly all actives have a fitted effect of over 65% in size
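Quantitative HTS format: each compound was titrated, incubated with 10 nM nuclease for 15 min at room temperature, then challenged with flap substrate at 50 nM final. Signal change over 15 min gave concentration–effect curves.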
Tb PGK inh = blocks T. brucei phosphoglycerate kinase; PGK/GAPDH coupled, Kinase-Glo luminescence, 60 min; 380,000 tested, 0.043% active; Potency, µM (highest dose often 57.5 µM), for the others: at the highest dose activity change, negative = inhibition, actives largely listed as inhibitors; P07378; further: nearly all actives have a fitted effect of over 60% in size
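Luminescent ATP detection (Kinase-Glo Plus) follows a 60-minute room-temperature incubation, with wells lacking PGK as controls. Buffer: 100 mM TEA (pH 7.6), 5 mM MgCl2, 0.01% Tween-20. Coupling enzyme GAPDH (100 nM final) supplies unstable 1,3-BPG in-well.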
RECQ1 inh = blocks DNA unwinding by human RECQ1; P46063; RECQ1 DNA unwinding, red fluorescence kinetic read; Potency, µM (titrated, usually from 57.3 µM), without a hit: at the highest dose activity, negative = inhibition, usual class: inhibitors; 240,000 tested, 0.54% active; AID 2549;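 further: plate controls were vehicle for no effect and no enzyme for full effect; nearly all actives have a fitted effect of over 30% in size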
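50 nM RECQ1T1 preincubated 15 min with compound in Tris pH 8.0 buffer with MgCl2, DTT, Tween-20 and 2.5 ug/ml poly(dI-dC); started with 200 nM TAMRA/BHQ-2 forked duplex and 2 mM ATP. Unwinding read as fluorescence (525/598 nm), two reads 2 h apart.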
* marks the source's active call; other numbers are inactive results; i = inactive; ? = inconclusive; . = not tested or not shown; ! = a repeat was not active; [ ] = dose if it differs, or a comment. Sampled rows, rich in hits. Any-hit rate of the full collection: about 0.86%. The call rests on the fitted dose curve; in most records, active means well fitted curve in the direction sought with a large enough effect; inconclusive means small, poorly fitted or top-dose-only effect, or another doubt; inactive means no such curve, though single readings can be large; an effect the other way counts as inactive or inconclusive. Unless noted, on the % scale 0 is the no-effect control and ±100 the full control effect; potency means the concentration at half of the fitted maximal effect.

SMILES	GLS inhibitor	BLM helicase inh	APE1 inh	FEN1 inh	Tb PGK inh	RECQ1 inh
COC(=O)c1cccc(-n2sc3ccccc3c2=O)c1	11µM*	.	15%	?	i	.
c1ccc(-c2ccc(-c3csc4ncnc(Sc5nnnn5-c5ccccc5)c34)cc2)cc1	.	.	.	3%	.	.
CCN(CC)c1ccc(N=Nc2ccc(S(=O)(=O)N(C)C)cc2)c(S(=O)(=O)NCC[n+]2ccccc2)c1	-7%	.	.	.	.	.
CCn1c(SCC(=O)Nc2ccc(C)cc2)nc2sc3c(c2c1=O)CCN(C)C3	-1%	4%	20%	-12%	-10%	.
CCOC(=O)c1c(/N=C/c2ccc(OC)cc2O)sc2c1CCN(C)C2	0%	-6%	7%	-23%	9%	?
O=C(O)/C=C/c1ccc([N+](=O)[O-])o1	11µM*	-6%	?	-19%	16µM*	i
Cc1ccccc1CC1(CO)CCCN(Cc2ccc(C#CC(C)(C)O)cc2)C1 (stereo unspecified)	-1%	-4%	2%	4%	12%	19%
CO[C@@]1(NC(=O)Cc2cccs2)C(=O)N2C(C(=O)O)=C(COC(N)=O)CS[C@@H]21	11µM*!	-8%	?	-1%	-11%	-10%
COc1ccccc1NS(=O)(=O)c1cccc(-n2c(O)c(C=Nc3ccccc3C(=O)O)c3ccccc3c2=O)c1	-12%	-25%	-5%	79µM*	-9%	-8%
O=C1[C@H](Cc2ccccc2)NC/C=C\C[C@@H](c2ccc(Cl)cc2)N1Cc1ccccc1	.	.	.	-7%	.	.
C[C@H](CN1CCCC1)C(=O)c1ccc(C(F)(F)F)cc1	-8%	.	.	.	.	.
O=C(O)c1cccc(NC(=S)NC(NC(=O)c2ccccc2[N+](=O)[O-])C(Cl)(Cl)Cl)c1 (stereo unspecified)	3%	-4%	2%	17%	3%	-7%
CCC(=O)Nc1nc(C)c(-c2csc(Nc3ccc(C(=O)O)cc3)n2)s1	?	-3%	-2%	-14%	1%	.
CCc1ccccc1NC(=O)c1ccc(F)c(S(=O)(=O)N2CCN(c3ccccc3OC)CC2)c1	1%	-7%	.	-10%	6%	.
O=C(N/N=C/c1cc([N+](=O)[O-])ccc1O)NC12CC3CC(CC(C3)C1)C2	10µM*	1%	-4%	0%	-3%	-1%
Cc1ccc(SCC(c2ccccc2)N2CCN(CCc3ccccc3)CCC2=O)cc1 (stereo unspecified)	.	-9%	-8%	?	.	6%
CCN(CC)c1ccc(-c2nnc(SCC(=O)NCc3ccco3)n2C)cc1	.	.	.	-1%	.	.
Nc1cccc2[nH]c(C(F)(F)F)nc12	76%	-9%	?	56µM*	-5%	-3%
Cc1cc2nc(-c3ccc(NC(=O)c4ccccc4F)cc3)oc2cc1C	-10%	-4%	.	-10%	-9%	.
O=C1NC(=Nc2ccccc2)/C(=C/c2ccco2)S1	5%	-21%	-4%	1%	-7%	-2%
O=C(C[n+]1ccccc1Br)c1ccc(F)cc1	.	.	.	-5%	.	.
O=C(N/C=C/c1ccco1)OCc1ccccc1	-16%	-14%	?	7%	-2%	-12%
COc1ccc2c(c1)Sc1ccccc1N2	18µM*	-6%	-6%	0%	-7%	-11%
CSc1ccc(/C=N/NC(=O)c2cc(O)cc(O)c2)cc1	12%	0%	14%	-7%	-6%	-3%
Cc1ccc(-c2cc(C(=O)NCc3ccco3)c3ccccc3n2)o1	-12%	-22%	32µM*	-4%	?	?
SMILES	GLS inhibitor	BLM helicase inh	APE1 inh	FEN1 inh	Tb PGK inh	RECQ1 inh
Cc1ccc2nc(/C=C/c3ccc(N(C)C)cc3)ccc2c1	.	.	.	10%	.	.
Cc1cnc2ccc(I)cc2c1/C=C/c1ccc(N(C)C)cc1	.	.	.	-30%	.	.
CC(=O)Oc1cc(C(=O)OCC(=O)NC23CC4CC(CC(C4)C2)C3)cc(OC(C)=O)c1OC(C)=O	-8%	.	.	14µM*	?	.
COc1ccc2ccccc2c1/C=N/Nc1cccc(C(=O)O)c1	7.9µM*	1%	23%	-6%	2%	.
CC(=O)N1CCCc2cc(S(=O)(=O)N3CCN(c4ccc(F)cc4)CC3)ccc21	-1%	-2%	.	11%	9%	.
COc1cccc2c(SCC(=O)N/N=C/c3ccccc3)cc(C)nc12	-5%	-2%	-3%	15%	0%	-6%
O=C(N/N=C/c1c[nH]c2ccccc12)c1ccc(O)c(O)c1	11µM*	-22%	-6%	8%	-13%	.
CN(C)/[N+]([O-])=N/Oc1ccc([N+](=O)[O-])cn1	.	.	.	2%	.	.
Cn1c(SCc2nn[nH]n2)nc2c1c(=O)n(Cc1ccccc1Cl)c(=O)n2C	11µM*	-1%	5%	2%	-3%	-27%
O=c1c2ccccc2sn1-c1ccc(F)cc1	10µM*	.	21%	79µM*	-3%	.
CC1CCC2C(=O)N3C(CCC(C)C3c3ccc(-c4ccco4)cc3)C(=O)N2C1c1ccc(-c2ccco2)cc1 (stereo unspecified)	.	3.5µM*	4µM*	.	.	2.5µM*
O=C1c2ccccc2C(=O)c2c1cccc2-n1nnc2ccccc21	3%	-2%	-6%	-10%	-1%	i
Cc1ccc(-n2nnnc2CNC(=O)c2cc(C(F)(F)F)cc(C(F)(F)F)c2)cc1C	-9%	-10%	.	-12%	7%	.
CCOc1cc(/C=C2\SC(=S)N(NS(=O)(=O)c3ccc(C)cc3)C2=O)ccc1O	24%	.	.	-34%	-7%	.
CN(C)c1ccc(C=O)cc1[N+](=O)[O-]	.	.	.	-14%	.	.
CC(C)(C)NS(=O)(=O)c1cccc(-c2nnc(SCc3ccc(C(=O)O)cc3)n2-c2ccccc2)c1	.	.	50%	.	.	.
C=CCN1C(=O)/C(=C\C=C2\N(C)c3ccccc3C2(C)C)SC1=S	16%	?	3%	?	-6%	1.4µM*
Cc1ccc(SC[C@H](Cc2ccccc2)N2CC[C@@H](C(C)(C)C)CCC2=O)cc1	.	.	.	-11%	.	.
CCSc1nnc(NC(=O)CSc2sc3c(O)cc(=O)[nH]c3c2C#N)s1	20%	-22%	6%[12.4 µM]	35µM*	?	.
O=C(CNS(=O)(=O)c1ccc([N+](=O)[O-])cc1)N/N=C/c1ccc(O)cc1O	13µM*	-5%	49%	0%	4%	.
C=CCN1C[C@H](C(=O)N(CCCN(C)C)C(=O)NCC)C[C@@H]2c3cccc4[nH]cc(c34)C[C@H]21	.	.	-4%	.	.	.
CN1C(=O)/C(=C/c2ccc(-c3ccccc3[N+](=O)[O-])o2)SC1=Nc1ccc(Cl)c(C(=O)O)c1	?	-4%	10%	45µM*	-16%	-5%
COc1ccc(Nc2nc(N)c3cc(OC)c(OC)cc3n2)cc1	7%	16µM*	.	?	0%	.
Cc1ccc(NC(=O)C(=O)NCC(c2ccc3c(c2)OCO3)N2CCN(C)CC2)cc1C (stereo unspecified)	2%	-5%	.	19%	7%	.
CCN1/C(=C/C=C/c2sc3ccccc3[n+]2CC)Sc2ccccc21	9%	32µM*	24µM*	3%	?	.
O=c1c2nccnc2[nH]c(=S)n1Cc1ccccc1Cl	10µM*	0%	-4%	-23%	0%	-3%

Bioassay records as filed in PubChem.
